Laboratory results reported in PubChem BioAssay AID2810 (NMMLSC, 2010).
In all, about 1,200 compounds went through this assay and about 65 (5%) were called active.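 Rule for the calls: active = at either tested dose, response and 90th-percentile vesicle-stain brightness of CD8 cells under set limits and under 9% cells vesicle-bound; inactive = the rest.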 This excerpt belongs to a sample that is enriched for actives.

Test: modulators of CD8 T cell-vesicle binding, confirmation, cherry-picked primary hits, two concentrations (AID 2810);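 note: lower values mean blocking of vesicle binding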;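 for percent response (vesicle binding): ratio of mean FL2 vesicle stain of CD8+ cells to that row's control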
Settings: 2C CD8+ T cell-vesicle binding, flow cytometry; for double positive events: CD8+/vesicle+ events
[1] = at 15.4 µM, stronger effect = lower value

CCCC(=O)N1CCc2cc(OC)c(OC)cc2C1COc1ccccc1OC (stereo not given)
double positive events (at 7.7 µM): 21.6% | double positive events [1]: 13.8% | percent response (vesicle binding) [1]: 128% (inactive) | percent response (vesicle binding) (response, at 7.7 µM): 276%

Cc1ccc(N(CC(O)CN2CCCC2)S(=O)(=O)c2ccc(C)cc2)cc1 (stereo not given)
double positive events (at 7.7 µM): 24.2% | double positive events [1]: 34.6% | percent response (vesicle binding) [1]: 136% (inactive) | percent response (vesicle binding) (response, at 7.7 µM): 325%

Cc1nc2sc(C(c3ccccc3)N3CCN(c4ccccc4F)CC3)c(O)n2n1 (stereo not given)
double positive events (at 7.7 µM): 38.2% | double positive events [1]: 4.2% | percent response (vesicle binding) [1]: 142% (inactive) | percent response (vesicle binding) (response, at 7.7 µM): 239%

O=C(O)C1CCC(Cn2c(SCc3cc(=O)n4cc(Cl)ccc4n3)nc3ccsc3c2=O)CC1 (stereo not given)
double positive events (at 7.7 µM): 29.3% | double positive events [1]: 9% | percent response (vesicle binding) [1]: 76.3% (inactive) | percent response (vesicle binding) (response, at 7.7 µM): 339%

O=C(N/N=C/c1c(O)n(Cc2ccco2)c(=O)[nH]c1=O)c1ccccc1
double positive events (at 7.7 µM): 36.4% | double positive events [1]: 21.6% | percent response (vesicle binding) [1]: 275% (inactive) | percent response (vesicle binding) (response, at 7.7 µM): 418%

Cc1oc(-c2ccccc2)nc1Cn1cccc1C1=NC(c2ccccc2)CO1 (stereo not given)
double positive events (at 7.7 µM): 13.6% | double positive events [1]: 14.5% | percent response (vesicle binding) [1]: 105% (inactive) | percent response (vesicle binding) (response, at 7.7 µM): 179%

CCOC(=O)C1CCN(C(=O)CN2C(=O)c3ccccc3S2(=O)=O)CC1
double positive events (at 7.7 µM): 13% | double positive events [1]: 23% | percent response (vesicle binding) [1]: 203% (inactive) | percent response (vesicle binding) (response, at 7.7 µM): 166%

S=c1sc2c(N3CCOCC3)ncnc2n1-c1ccccc1
double positive events (at 7.7 µM): 9.4% | double positive events [1]: 12.2% | percent response (vesicle binding) [1]: 206% (inactive) | percent response (vesicle binding) (response, at 7.7 µM): 355%

COc1ccccc1CNC(=O)COc1ccc(C)cc1
double positive events (at 7.7 µM): 13.1% | double positive events [1]: 5.2% | percent response (vesicle binding) [1]: 56.4% (active) | percent response (vesicle binding) (response, at 7.7 µM): 222%

CCCCn1nc(C(=O)N2CCN(S(=O)(=O)c3ccccc3)CC2)c2ccccc2c1=O
double positive events (at 7.7 µM): 16.5% | double positive events [1]: 2.2% | percent response (vesicle binding) [1]: 57.2% (inactive) | percent response (vesicle binding) (response, at 7.7 µM): 484%

CC(OC(=O)c1ccc2c(c1)C(=O)N(Cc1ccncc1)C2=O)C(=O)Nc1cccc(Cl)c1Cl (stereo not given)
double positive events (at 7.7 µM): 16.7% | double positive events [1]: 30.5% | percent response (vesicle binding) [1]: 343% (inactive) | percent response (vesicle binding) (response, at 7.7 µM): 266%

Cc1cc(C(=O)NCc2cc(C(=O)O)oc2C)c(C)o1
double positive events (at 7.7 µM): 29.4% | double positive events [1]: 14.9% | percent response (vesicle binding) [1]: 86.2% (inactive) | percent response (vesicle binding) (response, at 7.7 µM): 224%

O=C(c1ccco1)N1CCN(C(c2ccccc2Cl)c2nnnn2Cc2ccco2)CC1 (stereo not given)
double positive events (at 7.7 µM): 15.1% | double positive events [1]: 6.3% | percent response (vesicle binding) [1]: 40.7% (active) | percent response (vesicle binding) (response, at 7.7 µM): 456%

COc1ccc(NC(=S)N2CCN(c3ncccn3)CC2)c(OC)c1
double positive events (at 7.7 µM): 30.6% | double positive events [1]: 14.7% | percent response (vesicle binding) [1]: 195% (inactive) | percent response (vesicle binding) (response, at 7.7 µM): 246%

Cc1ccccc1/C(N)=N/OC(=O)c1cccs1
double positive events (at 7.7 µM): 12.4% | double positive events [1]: 17.9% | percent response (vesicle binding) [1]: 190% (inactive) | percent response (vesicle binding) (response, at 7.7 µM): 217%

COc1ccc(Cl)cc1NC(=O)/C=C/C(=O)O
double positive events (at 7.7 µM): 13.3% | double positive events [1]: 24.2% | percent response (vesicle binding) [1]: 251% (inactive) | percent response (vesicle binding) (response, at 7.7 µM): 192%

O=C(CC1=NCCNC(c2ccccc2)C1)c1ccccc1O (stereo not given)
double positive events (at 7.7 µM): 6.2% | double positive events [1]: 1.7% | percent response (vesicle binding) [1]: 65.1% (inactive) | percent response (vesicle binding) (response, at 7.7 µM): 316%

CCOC(=O)c1ccc(S(=O)(=O)N2CCN(C3CCCC3)CC2)cc1
double positive events (at 7.7 µM): 11.3% | double positive events [1]: 23.3% | percent response (vesicle binding) [1]: 294% (inactive) | percent response (vesicle binding) (response, at 7.7 µM): 107%

COc1ccc(NCC(O)Cn2c(C)c(C)c3ccccc32)cc1 (stereo not given)
double positive events (at 7.7 µM): 11.5% | double positive events [1]: 16.3% | percent response (vesicle binding) [1]: 63.6% (inactive) | percent response (vesicle binding) (response, at 7.7 µM): 101%

Cc1ccc(S(=O)(=O)N(C)CC(=O)Nc2nc3ccccc3s2)cc1
double positive events (at 7.7 µM): 30.7% | double positive events [1]: 26.8% | percent response (vesicle binding) [1]: 351% (inactive) | percent response (vesicle binding) (response, at 7.7 µM): 371%

CS(=O)(=O)c1cccc(-c2csc(N3CCC(C(N)=O)CC3)n2)c1
double positive events (at 7.7 µM): 18.3% | double positive events [1]: 37.8% | percent response (vesicle binding) [1]: 182% (inactive) | percent response (vesicle binding) (response, at 7.7 µM): 192%

Cc1cc(C(=O)COC(=O)Cc2ccc(Cl)cc2)c(C)n1C
double positive events (at 7.7 µM): 13.6% | double positive events [1]: 22.5% | percent response (vesicle binding) [1]: 160% (inactive) | percent response (vesicle binding) (response, at 7.7 µM): 226%

CCOC(=O)c1c(NC(=O)CN2C(=O)NC3(CCC(C)CC3)C2=O)sc(C)c1-c1ccc(C)cc1 (stereo not given)
double positive events (at 7.7 µM): 33.5% | double positive events [1]: 23.6% | percent response (vesicle binding) [1]: 559% (inactive) | percent response (vesicle binding) (response, at 7.7 µM): 363%

COc1cc2ccccc2cc1C(=O)NC1CCCCC1
double positive events (at 7.7 µM): 11.7% | double positive events [1]: 19% | percent response (vesicle binding) [1]: 121% (inactive) | percent response (vesicle binding) (response, at 7.7 µM): 368%

CCCc1nnc(NC(=O)c2ccc(S(=O)(=O)N(C)c3ccccc3OC)cc2)s1
double positive events (at 7.7 µM): 14.9% | double positive events [1]: 6% | percent response (vesicle binding) [1]: 35.7% (active) | percent response (vesicle binding) (response, at 7.7 µM): 216%

O=C(NC(=S)Nc1nc(-c2ccccc2)cs1)c1cccs1
double positive events (at 7.7 µM): 16.9% | double positive events [1]: 1.5% | percent response (vesicle binding) [1]: 48.9% (active) | percent response (vesicle binding) (response, at 7.7 µM): 238%

CCOC(=O)C1(CC2CCCCO2)CCN(S(=O)(=O)c2ccc(C)s2)CC1 (stereo not given)
double positive events (at 7.7 µM): 17.8% | double positive events [1]: 18.7% | percent response (vesicle binding) [1]: 122% (inactive) | percent response (vesicle binding) (response, at 7.7 µM): 196%

Cc1noc(C)c1C(=O)OC(C)C(=O)N1CCc2ccccc21 (stereo not given)
double positive events (at 7.7 µM): 28.5% | double positive events [1]: 4.4% | percent response (vesicle binding) [1]: 134% (inactive) | percent response (vesicle binding) (response, at 7.7 µM): 293%

CN(CC(=O)Nc1cccc(F)c1)C(=O)c1ccc(S(=O)(=O)N2CCCC2)cc1
double positive events (at 7.7 µM): 28.6% | double positive events [1]: 10.5% | percent response (vesicle binding) [1]: 176% (inactive) | percent response (vesicle binding) (response, at 7.7 µM): 275%

COc1ccc(S(=O)(=O)N(C)c2ccc(C(=O)NCC3CCCO3)cc2)cc1OC (stereo not given)
double positive events (at 7.7 µM): 21.6% | double positive events [1]: 13.3% | percent response (vesicle binding) [1]: 226% (inactive) | percent response (vesicle binding) (response, at 7.7 µM): 413%

CC(Sc1nc2ccccc2s1)C(=O)Nc1ccc2c(c1)OCO2 (stereo not given)
double positive events (at 7.7 µM): 9% | double positive events [1]: 28% | percent response (vesicle binding) [1]: 533% (inactive) | percent response (vesicle binding) (response, at 7.7 µM): 344%

CN1CCN(c2oc(-c3ccc([N+](=O)[O-])cc3)nc2C#N)CC1
double positive events (at 7.7 µM): 8.5% | double positive events [1]: 9.4% | percent response (vesicle binding) [1]: 143% (inactive) | percent response (vesicle binding) (response, at 7.7 µM): 149%

O=C(NCCO)/C(=C\c1ccc(Br)cc1)NC(=O)c1cccs1
double positive events (at 7.7 µM): 6.9% | double positive events [1]: 24.7% | percent response (vesicle binding) [1]: 683% (inactive) | percent response (vesicle binding) (response, at 7.7 µM): 70.4%

Cc1ccc(C(=O)OCC(=O)NC2CCCCC2)o1
double positive events (at 7.7 µM): 35.5% | double positive events [1]: 14% | percent response (vesicle binding) [1]: 244% (inactive) | percent response (vesicle binding) (response, at 7.7 µM): 265%

COc1ccc(C2=CC(=O)CC(c3ccc(OC)cc3)C2)cc1 (stereo not given)
double positive events (at 7.7 µM): 14.8% | double positive events [1]: 3.2% | percent response (vesicle binding) [1]: 110% (inactive) | percent response (vesicle binding) (response, at 7.7 µM): 120%

Cc1cccc(C(=O)OCC(=O)NN2C(=O)NC3(CCC(C)CC3)C2=O)c1O (stereo not given)
double positive events (at 7.7 µM): 19.9% | double positive events [1]: 5.2% | percent response (vesicle binding) [1]: 35.3% (active) | percent response (vesicle binding) (response, at 7.7 µM): 181%

O=C(Cn1cc(C(F)(F)F)cc(Cl)c1=O)NCCc1ccc(Cl)cc1Cl
double positive events (at 7.7 µM): 11.1% | double positive events [1]: 1.7% | percent response (vesicle binding) [1]: 16.3% (active) | percent response (vesicle binding) (response, at 7.7 µM): 149%

Cc1ccc(CSc2ccc(S(=O)(=O)N3CCCC3)cn2)cc1
double positive events (at 7.7 µM): 8.3% | double positive events [1]: 18% | percent response (vesicle binding) [1]: 92.4% (inactive) | percent response (vesicle binding) (response, at 7.7 µM): 237%

CC1(C)Cc2c(C#N)c(NC3CCCCC3)nc(-c3ccco3)c2CO1
double positive events (at 7.7 µM): 5.9% | double positive events [1]: 2.8% | percent response (vesicle binding) [1]: 33.8% (active) | percent response (vesicle binding) (response, at 7.7 µM): 107%

COc1ccc(C(=O)O)cc1S(=O)(=O)Nc1cccc(C)c1
double positive events (at 7.7 µM): 14.1% | double positive events [1]: 17.7% | percent response (vesicle binding) [1]: 296% (inactive) | percent response (vesicle binding) (response, at 7.7 µM): 181%

CCOC(=O)c1cnc2nc(C)nn2c1N
double positive events (at 7.7 µM): 10.5% | double positive events [1]: 10.6% | percent response (vesicle binding) [1]: 70.8% (inactive) | percent response (vesicle binding) (response, at 7.7 µM): 113%

COc1ccc(/C=C2\SC(N3CCc4ccccc4C3)=NC2=O)cc1OC
double positive events (at 7.7 µM): 22.6% | double positive events [1]: 2.9% | percent response (vesicle binding) [1]: 42% (active) | percent response (vesicle binding) (response, at 7.7 µM): 201%

Cc1ccccc1N=C1SC(CC(=O)Nc2ccc3ccccc3c2)C(=O)N1Cc1ccccn1 (stereo not given)
double positive events (at 7.7 µM): 8.6% | double positive events [1]: 25.6% | percent response (vesicle binding) [1]: 157% (inactive) | percent response (vesicle binding) (response, at 7.7 µM): 148%

CC(C)C(=O)N1CCC2(CC1)Oc1ccc(Cl)cc1C(=O)C21CC(c2cccnc2)=NO1 (stereo not given)
double positive events (at 7.7 µM): 6.8% | double positive events [1]: 15% | percent response (vesicle binding) [1]: 197% (inactive) | percent response (vesicle binding) (response, at 7.7 µM): 109%

C=CCNC(=O)c1c(Cl)nc(C)c([N+](=O)[O-])c1C
double positive events (at 7.7 µM): 28.7% | double positive events [1]: 11.5% | percent response (vesicle binding) [1]: 144% (inactive) | percent response (vesicle binding) (response, at 7.7 µM): 122%
